Assay results: PubChem BioAssay (NCATS)
Results filed as inconclusive are left out. Entries that show only a call come without a potency. Calls of active or inactive are those of the source. Unless noted, calls come from the whole dose curve; as a rule, active = well fitted curve in the direction sought with a large enough effect; inconclusive = small, poorly fitted or top-dose-only effect, or another doubt; inactive = no such curve, though single readings can be large; an effect the other way counts as inactive or inconclusive.

Key:
[1] = qHTS for differential inhibitors of proliferation of Plasmodium falciparum line W2 (AID 1883); conditions: Potency: Plasmodium falciparum W2 proliferation inhibition;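 note: potency is the fitted concentration of half-maximal effect; parasites grown with compound for 72 h before lysis and staining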
[2] = target: Glucocorticoid receptor (Homo sapiens) (UniProt P04150); assay: qHTS assay for small molecule antagonists of glucocorticoid receptor signaling (AID 588533; active = well fitted inhibition curve with a large enough effect in the signal ratio, with a control signal flat, not every such curve was filed as active; the % refers to the signal ratio;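 note: cells stimulated with 2 nM dexamethasone as agonist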; note: potency is the fitted concentration of half-maximal effect)
Chain of Glucocorticoid receptor (Homo sapiens) (P04150 whole entry, looked up): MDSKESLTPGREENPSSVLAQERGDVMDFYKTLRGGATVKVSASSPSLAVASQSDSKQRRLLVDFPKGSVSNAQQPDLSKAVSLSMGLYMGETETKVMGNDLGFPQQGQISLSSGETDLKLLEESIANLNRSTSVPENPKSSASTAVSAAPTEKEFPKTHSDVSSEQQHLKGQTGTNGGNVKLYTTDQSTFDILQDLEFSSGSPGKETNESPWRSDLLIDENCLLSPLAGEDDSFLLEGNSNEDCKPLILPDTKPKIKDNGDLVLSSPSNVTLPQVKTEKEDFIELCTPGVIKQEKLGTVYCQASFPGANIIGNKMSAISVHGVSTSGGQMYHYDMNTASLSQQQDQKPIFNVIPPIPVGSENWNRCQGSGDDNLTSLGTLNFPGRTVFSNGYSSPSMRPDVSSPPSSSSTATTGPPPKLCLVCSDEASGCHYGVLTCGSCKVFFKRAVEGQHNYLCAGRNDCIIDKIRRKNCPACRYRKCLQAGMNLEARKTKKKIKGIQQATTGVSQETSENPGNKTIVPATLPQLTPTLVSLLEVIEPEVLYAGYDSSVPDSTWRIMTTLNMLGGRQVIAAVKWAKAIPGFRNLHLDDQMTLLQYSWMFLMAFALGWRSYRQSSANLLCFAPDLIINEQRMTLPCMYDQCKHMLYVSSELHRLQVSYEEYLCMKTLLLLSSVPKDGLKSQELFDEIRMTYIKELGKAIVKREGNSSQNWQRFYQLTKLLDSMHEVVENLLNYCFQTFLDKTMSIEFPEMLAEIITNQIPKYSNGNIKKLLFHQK
Outline: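 Antagonist-mode qHTS: compound titrations added to GRE-bla HeLa cells, then dexamethasone 2 nM final; 18 h, 37 C. CCF4 FRET fluorescence normalized to dexamethasone and DMSO; IC50 from Hill fit.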

[3] = Cell Viability - N2a (AID 540); conditions: N2a mouse neuroblastoma cell viability; at 92.2 µM (top of the series); note: nearly all actives have a fitted effect of over 45% in size
Outline: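 Mouse neuroblastoma N2a cells, 1500/well, exposed to compounds 40 h at 37 °C in complete medium. Viability measured as cellular ATP by CellTiter-Glo luminescence; AC50 from Hill fits of concentration-response.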

[4] = Cell Viability - NIH 3T3 (AID 541); conditions: NIH 3T3 cell viability, qHTS; at 92.2 µM (top of the series); note: nearly all actives have a fitted effect of over 25% in size
Outline: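 Mouse NIH 3T3 fibroblasts, 1000 cells/well, rested 5 hr at 37 °C, then exposed to compound for 40 hr at 37 °C in complete medium. Viability read as intracellular ATP by CellTiter-Glo luminescence; AC50 from Hill-equation fits of concentration-response data.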

[5] = Cell Viability - Renal Proximal Tubule (AID 545); note: nearly all actives have a fitted effect of over 40% in size
Outline: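 Rat kidney proximal tubule cells, freshly isolated; 1000 cells/well, 5 hr settle, compound 40 hr 37 °C. CellTiter-Glo 20 min RT, luminescence read. AC50 by standard Hill fit.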

[6] = Cellular Toxicity (caspase-3) Jurkat (AID 655);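 note: cells exposed to compound for 16 h at 37 °C before reading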
Outline: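 Luminescent caspase-3/7 readout (aminoluciferin substrate cleavage) in human T-cell leukemia Jurkat cells after 16 hr compound exposure. Concentration-response normalized to DMSO and 100 uM tamoxifen; AC50 by standard Hill equation.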

[7] = Cellular Toxicity (caspase-3) Mesangial (AID 660);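 note: combined caspase 3 and 7 activity read by Caspase-Glo luminescence; cells exposed to compound for 16 h before the caspase read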
Outline: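 Human renal glomerular mesangial cells, 1000/well, 5 h at 37 C before 16 h compound treatment. Caspase-Glo 3/7 luminescence after 20 min; normalized to DMSO and 100 uM tamoxifen, AC50 from Hill fit.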

[8] = Cell Viability - LYMP2-001 (AID 921); note: nearly all actives have a fitted effect of over 70% in size
Outline: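 CellTiter-Glo luminescence (intracellular ATP) after 24 hr compound exposure at 37 C, 2500 lymphoblastoid cells/well in complete medium. AC50 fitted with standard Hill equation; tetraoctylammonium bromide positive control.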

[9] = Cell Viability - LYMP2-007 (AID 979);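 note: cells exposed to compound for 24 h before reading; nearly all actives have a fitted effect of over 60% in size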
Outline: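 Human lymphoblastoid LYMP2-007 cells (2500/well) preincubated 5 h at 37 C, then treated 24 h at 37 C in complete medium. Viability by CellTiter-Glo ATP luminescence after 30 min at room temperature; AC50 from Hill fits.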

[10] = Cell Viability - LYMP2-026 (AID 989); note: nearly all actives have a fitted effect of over 50% in size
Outline: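 Human lymphoblastoid LYMP2-026 cells, 2500/well, exposed to compound 24 h at 37 C in complete medium. Viability as intracellular ATP by CellTiter-Glo luminescence; AC50 from Hill fits of qHTS concentration-response.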

[11] = Cell Viability - LYMP1-002 - Assay at 24 hr (AID 993)
Outline: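 Human lymphoblastoid LYMP1-002 cells (2500/well) treated 24 h at 37 °C; viability as intracellular ATP by CellTiter-Glo luminescence. Tetraoctylammonium bromide as positive control; AC50 from Hill-equation fits of qHTS concentration-response.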

[12] = qHTS Assay for Identification of Small Molecule Inducers of Hypoxia Response (AID 2120; active = well fitted curve in the direction sought with a large enough effect in the signal ratio, with a control signal flat, not every such curve was filed as active; the % refers to the signal ratio)
Outline: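 HRE-bla ME-180 cells in Opti-MEM with 0.5% dialyzed FBS, pre-plated 4-5 h, then compound titration for 17 h at 37 degrees Celsius. CCF4 loaded 2.5 h at room temperature; 460/530 nm ratio gave %Activity and AC50 for induction.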

[13] = target: Peroxisome proliferator-activated receptor gamma (Homo sapiens) (UniProt P37231); assay: qHTS assay for small molecule agonists of peroxisome proliferator-activated receptor gamma signaling (AID 588536; active = well fitted curve in the direction sought with a large enough effect in the signal ratio, with a control signal flat, not every such curve was filed as active; the % refers to the signal ratio)
Chain of Peroxisome proliferator-activated receptor gamma (Homo sapiens) (P37231 whole entry, looked up): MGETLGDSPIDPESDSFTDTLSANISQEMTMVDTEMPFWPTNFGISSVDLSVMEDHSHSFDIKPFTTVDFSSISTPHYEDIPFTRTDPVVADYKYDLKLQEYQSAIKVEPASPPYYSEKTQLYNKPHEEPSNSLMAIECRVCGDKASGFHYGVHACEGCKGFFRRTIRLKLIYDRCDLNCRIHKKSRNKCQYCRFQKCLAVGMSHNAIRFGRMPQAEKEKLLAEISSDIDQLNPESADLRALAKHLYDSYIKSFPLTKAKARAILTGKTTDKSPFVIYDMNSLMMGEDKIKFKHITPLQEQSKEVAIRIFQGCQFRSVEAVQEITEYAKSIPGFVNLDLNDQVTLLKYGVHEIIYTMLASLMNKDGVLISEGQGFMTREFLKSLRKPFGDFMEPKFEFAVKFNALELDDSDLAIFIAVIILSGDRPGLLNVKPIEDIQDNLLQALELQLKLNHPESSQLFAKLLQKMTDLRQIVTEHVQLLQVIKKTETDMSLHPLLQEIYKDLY
Outline: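 GeneBLAzer PPAR-gamma-UAS-bla HEK293 cells in 1% charcoal/dextran-treated FBS medium were treated 16 h at 37 C with compounds. Beta-lactamase activity was read by CCF4 ratio (460/530 nm). Response was normalized to 2 uM rosiglitazone (100%) and DMSO, then Hill-fitted for EC50 and efficacy.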

[14] = target: Thyroid hormone receptor beta (Homo sapiens) (UniProt P10828); assay: qHTS assay for small molecule agonists of thyroid hormone receptor beta signaling (AID 588545; calls by dose curve)
Chain of Thyroid hormone receptor beta (Homo sapiens) (P10828 whole entry, looked up): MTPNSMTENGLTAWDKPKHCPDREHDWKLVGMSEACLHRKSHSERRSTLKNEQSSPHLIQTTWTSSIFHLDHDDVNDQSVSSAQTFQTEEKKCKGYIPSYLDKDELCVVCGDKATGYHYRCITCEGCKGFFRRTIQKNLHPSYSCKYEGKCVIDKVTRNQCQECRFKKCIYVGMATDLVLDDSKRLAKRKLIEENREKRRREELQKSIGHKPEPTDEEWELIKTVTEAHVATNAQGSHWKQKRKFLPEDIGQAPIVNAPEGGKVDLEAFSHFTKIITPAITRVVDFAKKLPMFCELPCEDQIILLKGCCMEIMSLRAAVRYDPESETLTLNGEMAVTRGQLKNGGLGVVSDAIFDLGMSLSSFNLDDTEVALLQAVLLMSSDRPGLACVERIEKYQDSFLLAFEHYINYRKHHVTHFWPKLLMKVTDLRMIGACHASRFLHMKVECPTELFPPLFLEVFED
Outline: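 Beta-lactamase reporter activity under TR response element control is measured in HEK 293 cells after 18 hrs compound exposure. Signal is ratiometric CCF4 fluorescence, 460/530 nm.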

[15] = qHTS assay for small molecule antagonists of retinoid X receptor alpha signaling (AID 588546; active = well fitted inhibition curve with a large enough effect in the signal ratio, with a control signal flat, not every such curve was filed as active; the % refers to the signal ratio;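 note: cells stimulated with 9-cis-retinoic acid as agonist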); conditions: HEK293T RXRa-UAS-bla, beta-lactamase ratio, antagonist mode; measured here: W530 green channel, cytotoxicity proxy
Outline: (§1)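 Beta-lactamase reporter inhibition, read as CCF4 fluorescence ratio (ex 405, em 460/530 nm) after 2 h at RT. HEK293T UAS-bla cells, 2500/well, were stimulated with 9-cis-RA at 500 or 100 nM final alongside test compound for 18 h at 37 C.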

[16] = target: Retinoic acid receptor RXR-alpha (Homo sapiens) (UniProt P19793); assay: as above; conditions: HEK293T RXRa-UAS-bla, beta-lactamase ratio, antagonist mode
Chain of Retinoic acid receptor RXR-alpha (Homo sapiens) (P19793 whole entry, looked up): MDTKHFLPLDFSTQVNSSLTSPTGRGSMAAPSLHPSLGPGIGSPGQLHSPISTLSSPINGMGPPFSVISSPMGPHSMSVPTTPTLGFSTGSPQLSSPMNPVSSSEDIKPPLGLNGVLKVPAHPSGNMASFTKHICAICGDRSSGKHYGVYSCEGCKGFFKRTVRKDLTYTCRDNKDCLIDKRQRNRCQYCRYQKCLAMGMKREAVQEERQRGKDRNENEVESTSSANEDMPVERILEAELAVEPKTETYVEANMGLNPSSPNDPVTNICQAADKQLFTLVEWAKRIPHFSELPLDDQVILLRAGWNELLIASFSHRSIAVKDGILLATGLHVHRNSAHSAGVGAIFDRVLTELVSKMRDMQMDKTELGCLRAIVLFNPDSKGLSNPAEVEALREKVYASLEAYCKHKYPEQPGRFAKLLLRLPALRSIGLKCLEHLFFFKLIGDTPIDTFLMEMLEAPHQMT
Outline: as §1

[17] = target: Thyroid hormone receptor beta (Homo sapiens) (UniProt P10828); assay: qHTS assay for small molecule antagonists of thyroid hormone receptor beta signaling (AID 588547; active = well fitted inhibition curve with a large enough effect in the signal ratio, with a control signal flat, not every such curve was filed as active; the % refers to the signal ratio;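 note: cells stimulated with 0.4 nM T3 agonist during compound exposure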); conditions: TR-UAS-bla HEK293, beta-lactamase ratio, antagonist mode, 18 h
Outline: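 Inhibition of T3-driven (0.4nM final) beta-lactamase reporter activity was measured over 0.59 nM to 92 uM compound after 18 h at 37 C. The cells were GripTite HEK293 TR-UAS-bla in charcoal/dextran-stripped serum, with CCF4 ratio read-out and IC50 from Hill fits.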

[18] = qHTS assay for small molecule disruptors of the mitochondrial membrane potential - 1 hr assay (AID 651754; calls by dose curve; note: nearly all actives have a fitted effect of over 35% in size)
Outline: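 HepG2 cells, attached overnight, were exposed to compound for 1 hr at 37C, then stained 30 min with a potentiometric dye. Ratio of red aggregate (590nm) to green monomer (535nm) fluorescence reports membrane potential; collapse shifts signal toward green.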

[19] = target: Tumor necrosis factor (Homo sapiens) (UniProt P01375); assay: qHTS assay to identify small molecules that stimulate Tumor Necrosis Factor-alpha (TNF-alpha) secretion (AID 651757; active = well fitted curve in the direction sought with a large enough effect in the signal ratio; the % refers to the signal ratio)
Chain of Tumor necrosis factor (Homo sapiens) (P01375 whole entry, looked up): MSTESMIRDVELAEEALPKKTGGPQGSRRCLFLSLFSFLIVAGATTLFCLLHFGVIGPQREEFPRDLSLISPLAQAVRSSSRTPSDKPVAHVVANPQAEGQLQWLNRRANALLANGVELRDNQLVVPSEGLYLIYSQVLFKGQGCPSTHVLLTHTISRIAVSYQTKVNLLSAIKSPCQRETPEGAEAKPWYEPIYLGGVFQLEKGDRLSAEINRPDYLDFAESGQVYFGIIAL
Outline: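 THP-1 cells (3000/well) exposed to compounds 17 hrs at 37 C. Secreted TNF-alpha detected by HTRF with cryptate- and XL665-labeled anti-TNF-alpha antibodies after 3 hr at room temperature.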

[20] = qHTS assay for small molecule agonists of the antioxidant response element (ARE) signaling pathway measured by Nrf2-dependant transcriptional activity (AID 720636; active = well fitted curve in the direction sought with a large enough effect in the repeat runs; an effect the other way counts as inactive or inconclusive)
Outline: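 ARE-luc HepG2 cells carrying an Nrf2-responsive luciferase reporter were plated in medium with 1% dialyzed FBS, left 6 hr at 37 C to attach, then exposed to compound for 16 hr. Luciferase luminescence was read after ONE-Glo addition.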

Compound	Potency [1]	Potency [2]	activity change, negative = cytotoxicity [3]	activity change, negative = cytotoxicity [4]	outcome [5]	outcome [6]	outcome [7]	outcome [8]	outcome [9]	outcome [10]	outcome [11]	outcome [12]	outcome [13]	Potency [14]	max response [15]	max response [16]	activity change % (negative = inhibition) [17]	Potency [18]	outcome [19]	Potency [20]
Oc1ccccc1O	10 µM (active)	35.5 µM (active)	–	–	–	–	–	–	–	–	–	–	–	–	–	–	–	–	–	–
N#C/C(=C\c1ccc(O)c(O)c1)C(=O)NCCCNC(=O)/C(C#N)=C/c1ccc(O)c(O)c1	2.24 µM (active)	–	–	–	–	–	–	–	–	–	–	–	–	–	–	–	–	–	–	–
CC(C)COC(=O)c1ccccc1C(=O)OCC(C)C	–	inactive	-12.6% (inactive)	-26.2% (inactive)	inactive	inactive	inactive	inactive	inactive	inactive	inactive	inactive	inactive	inactive	-12.2%	12.8% (inactive)	9.26% (inactive)	inactive	inactive	inactive
CN1[C@@H](CC(=O)c2ccccc2)CCC[C@H]1C[C@H](O)c1ccccc1	3.98 µM (active)	–	–	–	–	–	–	–	–	–	–	–	–	–	–	–	–	–	–	–
CCOC(=O)c1ccccc1N	–	inactive	3.3% (inactive)	-0.518% (inactive)	inactive	inactive	inactive	inactive	inactive	inactive	inactive	inactive	inactive	inactive	-2.66%	10.1% (inactive)	5.04% (inactive)	inactive	inactive	inactive
Oc1ccccc1Cl	–	inactive	-11.6% (inactive)	-20.7% (inactive)	inactive	inactive	inactive	inactive	inactive	inactive	inactive	inactive	inactive	inactive	-10.5%	10.4% (inactive)	-7.68% (inactive)	inactive	inactive	inactive
